These results are taken from PubChem BioAssay AID493168 (National Center for Advancing Translational Sciences (NCATS), 2011).

Structures are written as SMILES. Records with an inconclusive call do not appear. Values without a mark were called inactive. The source made the active and inactive calls. Calls come from the whole dose curve; as a rule, active = well fitted inhibition curve with a large enough effect; inconclusive = small, poorly fitted or top-dose-only effect, or effect the other way; inactive = flat fitted curve, though single readings scatter.
Potency is the fitted concentration of half-maximal effect.

Ubiquitin carboxyl-terminal hydrolase 2 (Homo sapiens), sequence (O75604 whole entry, looked up): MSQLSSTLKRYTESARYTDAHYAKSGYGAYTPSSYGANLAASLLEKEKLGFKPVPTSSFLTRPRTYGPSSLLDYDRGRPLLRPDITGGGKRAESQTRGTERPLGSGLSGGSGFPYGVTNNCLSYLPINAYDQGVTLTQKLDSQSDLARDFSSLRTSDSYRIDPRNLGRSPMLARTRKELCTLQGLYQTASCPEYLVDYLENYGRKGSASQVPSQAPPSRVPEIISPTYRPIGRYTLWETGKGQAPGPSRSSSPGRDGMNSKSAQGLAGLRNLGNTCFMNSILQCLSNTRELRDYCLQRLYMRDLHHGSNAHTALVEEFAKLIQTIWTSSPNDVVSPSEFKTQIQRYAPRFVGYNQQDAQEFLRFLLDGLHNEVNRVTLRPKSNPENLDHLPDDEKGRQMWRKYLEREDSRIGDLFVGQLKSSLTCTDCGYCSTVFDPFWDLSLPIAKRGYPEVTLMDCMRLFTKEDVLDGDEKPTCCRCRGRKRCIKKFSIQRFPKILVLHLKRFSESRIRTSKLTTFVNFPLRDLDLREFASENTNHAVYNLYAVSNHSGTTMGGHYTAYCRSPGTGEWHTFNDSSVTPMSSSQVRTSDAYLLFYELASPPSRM

The target of this assay is Ubiquitin carboxyl-terminal hydrolase 2 (Homo sapiens) (UniProt O75604). The experiment in a line: Confirmation Assay for Inhibitors of Ubiquitin-specific Protease USP2a Using CHOP2 as the Reporter.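 For activity change, negative = inhibition: plate controls were DMSO wells for no effect and full inhibition by NEM control for full effect.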 Note: nearly all actives have a fitted effect of over 55% in size. The conditions noted are these: USP2 core, Ub-CHOP2 coupled reporter fluorescence; series mostly up to 38.3 µM; activity change, negative = inhibition: at the top concentration. The source says:
NIH Molecular Libraries Probe Centers Network [MLPCN] NIH Chemical Genomics Center [NCGC] MLSCN Grant: XO1-MH079852-01 PI Name: Nicholson, Ben. Progenra Inc, Malvern, PA NCGC Assay Overview: Homeostasis of cellular proteins is maintained through a combination of synthesis and degradation. The pathway that accounts for the majority of protein degradation is the ubiquitin-proteasomal pathway. Ubiquitin (Ub) is highly conserved in all cells and the generation of a multi-Ub chain typically targets proteins for degradation by the proteasome. However, ubiquitination is highly reversible and dynamic. Deubiquitination, the reverse process, is catalyzed through the action of enzymes referred to as isopeptidases or deubiquitinating enzymes (DUBs). This group of enzymes is collectively responsible for maintaining adequate pools of free ubiquitin and regulating the ubiquitination status of cellular proteins. The class of DUBs referred to as the ubiquitin-specific proteases (USP) family functions endoproteolytically to cleave Ub chains from a wide range of protein substrates. USP2a deubiquitinates fatty acid synthase (FASN) which has recently been identified as an emerging oncology target. To identify inhibitors of USP2a a cell-free assay was employed. […] The reporter enzyme chosen is an […] called CHOP2, which is activated when the Ub is cleaved by USP2. The free and now activated reporter can subsequently act on its reporter substrate. Thus, this coupled assay gives a fluorescent read-out at excitation/emission wavelengths of 485/531. The assay was developed by Progenra, Inc. and has been licensed for sale by LifeSensors, Inc. as Ub-CHOP2-Reporter-Kit (#PR1101).
NCGC Assay Protocol Summary: The assay buffer, prepared fresh at the day of the assay, contains 20mM Tris-HCl pH 8.0, 2mM CaCl2, 2mM beta-Mercaptoethanol, 0.05% CHAPS. 3ul of 20nM (10nM final) USP2 core, which is stored on ice, is dispensed into a medium-binding black solid Kalypsys 1,536 well plate using the Kalypsys dispenser. The assay plate is then pinned with 23nL compound with the Kalypsys pintool in columns 5-48. The controls are pinned as follows: column 1 two-fold dilutions of 2M NEM in duplicate; column 2 2M NEM (final concentration 38.2mM); column 3&4 DMSO. The assay plate is incubated at RT for 30min. Subsequently, 1.5uL of 100nM (25nM final) Ub-CHOP2 and 1.5uL of 100nM (25nM final) Reporter Substrate (both stored on ice and protected from light) were dispensed into the plate using the Kalypsys dispenser. Plates were read after 60min RT incubation on a ViewLux (Perkin Elmer) plate reader using the following wavelengths Ex 485nm /Em 531nm. Data were normalized to the to AC100 inhibition (NEM). Concentration-response curves were fitted to the normalized data and the concentration-response curves were then classified based on curve quality (r2), response magnitude and degree of measured activity. The time zero reading was used to flag fluorescence artifacts. Keywords: ubiquitination, deubiquitination, proteases, profluorescent, MLSMR, MLPCN, NIH Roadmap, qHTS, NCGC
Consider `O=C(COc1ccc(S(=O)(=O)N2CCOCC2)cc1)N1CCN(Cc2ccc3c(c2)OCO3)CC1`, for which the “activity change, negative = inhibition” value was 0.801%.
The same measure, in the same setting: the figure for `FC(F)(F)c1ccc2c(c1)N(CCCN1CCN(CCCl)CC1)c1ccccc1S2` is 0.492%; for `CCCC1=C(C(=O)OCC)C2(C(=O)Nc3ccc(C)cc32)C(C#N)=C(N)O1` (stereo not drawn) it is 3.9%; for `O=c1[nH]c(=S)n(Cc2ccco2)c(O)c1C=NCc1cccs1` it is -18.4%.
Still for that read-out and setting: for `O=C1NC(=O)N(Cc2ccco2)C(=O)/C1=C/c1cccn1CCOc1ccccc1Cl` the value was -3.58%; for `OC(c1ccncc1)(c1ccc(F)cc1)c1ccc(F)cc1`, -3.95%.
On the same count and under the same terms, for `O=c1[nH]c(=O)n(Cc2ccc(F)cc2)c(O)c1C=NCCCn1ccnc1` the value was -3.8%.
As to `O=C1CC(=O)N(Cc2ccccc2)C(=O)N1CCCCCCN1C(=O)CC(=O)N(Cc2ccccc2)C1=O`, the “activity change, negative = inhibition” value is -1.12%.
With `O=C1NC(=S)N(c2ccccc2)C(=O)/C1=C/c1ccco1`, the Potency was 14.7 µM (active).
The same measure, in the same setting: the figure for `O=C(O)c1cccc2c1NC(C(=O)O)C1CC(Sc3ccccc3[N+](=O)[O-])C(Cl)C21` (stereo not drawn) is 7.36 µM (active); for `NC(N)=N/N=C/c1ccc(N(c2ccccc2)c2ccccc2)cc1` it is 16.5 µM (active); for `CC1Oc2cc3c(-c4c(O)cc(O)c5c(O)c6c(cc45)OC(C)C(C)C6=O)c(O)cc(O)c3c(O)c2C(=O)C1C` (stereo not drawn) it is 13.1 µM (active).
In the case of `COc1ccc(S(=O)(=O)Cc2ccc(C(=O)N3CCC4(CC3)OCCO4)o2)cc1`, the “activity change, negative = inhibition” value is -0.023%.
Consider `Nc1ccc(S(=O)(=O)N2CCCCC2c2cccnc2)cc1` (stereo not drawn), for which the “activity change, negative = inhibition” value was 5.3%.
As to `O=C1NC(=O)N(Cc2ccco2)C(=O)/C1=C/C=C/c1ccco1`, the Potency is 13.1 µM (active).
Regarding `COc1ccc(NC(=O)c2c(C)nn(Cc3ccccc3Cl)c2Cl)cc1Cl`, the “activity change, negative = inhibition” value is 1.39%.
On the same count and under the same terms, for `Cc1nn(Cc2ccc(Cl)cc2Cl)c(Cl)c1C(=O)Nc1ccc(OC(F)F)cc1` the value was 1.17%; for `CC(=Nc1ccc2c(c1)CCC2)c1c(O)n(C)c(=O)n(C)c1=O`, 0.651%.
